# Compounds with a hit are over-represented: about 1.8% of the library has one in this group of screens.
# DUSP3 inh – blocks human VHR1 dual specificity phosphatase; inhibition, % at 13.3 µM; AID 1654; recombinant VHR phosphatase, pNPP absorbance; actives 0.52% (n = 290,000); in the data active means inhibition above about 50%
# Target sequence (P51452 whole entry, looked up): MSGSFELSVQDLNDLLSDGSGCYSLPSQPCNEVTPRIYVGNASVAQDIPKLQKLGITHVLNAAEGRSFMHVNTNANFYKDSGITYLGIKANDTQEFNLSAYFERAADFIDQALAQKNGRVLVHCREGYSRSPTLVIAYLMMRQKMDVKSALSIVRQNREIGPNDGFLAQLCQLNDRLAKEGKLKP
# PrPC TRFRET – cell surface PrPC inhibition, primary TR-FRET screen | AID 720596 | TR-FRET read-out | P04156 | inhibition, % at 13.8 µM | actives 0.43% (n = 370,000); in the data active means inhibition above about 24%; further: 0% = median of the test wells and 100% = reference compound wells
# MazF activator – increases E. coli MazEF RNase cleavage of RNA; P0AE70; FAM/BHQ RNA-DNA oligo cleavage fluorescence, 5 h; activation, % at 20 µM; actives 0.32% (n = 350,000); AID 504720; in the data active means activation above about 50%
# Target sequence (P0AE70 whole entry, looked up): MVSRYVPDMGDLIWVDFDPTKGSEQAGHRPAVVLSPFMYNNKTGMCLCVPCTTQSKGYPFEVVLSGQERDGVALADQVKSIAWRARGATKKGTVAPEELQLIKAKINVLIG
# Vc quorum ag – quorum light induction in luxS cqsA deficient V. cholerae. activation, % at 18.7 µM. actives 0.16% (n = 350,000). V. cholerae BH1578 lux reporter, luminescence, 6 h; in the data active means activation mostly above about 9.7%, no sharp cut-off
# Y pestis TopoI – inhibitors of Yersinia pestis topoisomerase I; Y. pestis Topo-I cleavage product accumulation, plate reader; activity, % at 10 µM; actives 0.064% (n = 360,000); in the data active means activity above about 50%, passing the limit was not always enough
# CCHF vOTU inh – CCHFV vOTU protease inhibition; actives 0.55% (n = 370,000); Pep-AMC fluorescence; inhibition, % at 11.5 µM; in the data active means inhibition above about 30%; further: 0% = vehicle wells with enzyme and 100% = no enzyme wells
# * marks the source's active call; other numbers are inactive results; i = inactive; nt = not tested or not shown; ! = repeats disagree.
SMILES,DUSP3 inh,PrPC TRFRET,MazF activator,Vc quorum ag,Y pestis TopoI,CCHF vOTU inh
COc1ccc(C(=O)Nc2nnc(C)s2)cc1S(=O)(=O)N1CCOCC1,nt,-3,1,0,-5,6
O=C(CSc1nnc(-c2ccccn2)n1-c1ccccc1)c1ccc(F)cc1,nt,-1,nt,nt,nt,4
NC(N)=NS(=O)(=O)c1ccc(NC(=S)NC(=O)c2ccc(Br)cc2)cc1,18,0,59*,0,4,-3
Cc1cc(OCCCC(=O)NCCc2ccccn2)ccc1Cl,7,5,60*,0,8,3
CCCCCCCCNC(=O)/C(C#N)=C/c1ccccc1[N+](=O)[O-],12,2,122*,0,12,13
CN(C(=O)CSC1=NCCS1)c1ccccc1,52*,10,2,1,5,-10
Cc1ccc(NC(=O)Cn2ncc3ccccc32)c(Cl)c1,27,6,-16,0,-6,-9
O=[N+]([O-])c1ccc(N2CCN(C(=S)Nc3ccc(F)cc3)CC2)cc1,20,-10,2,i,8,-3
CCCNC(=O)Nc1cc(C)on1,10,-2,4,0,0,17
CCCCNC(=O)C[C@H]1C[C@@]2(C(=O)OC)C(=C[C@H](C(C)C)O[C@@H]2C2CC2)N(CCC2=CCCCC2)C1=O,nt,8,nt,nt,nt,18
COc1cccc(-c2oc3c(c2-c2ccc(Br)nc2)C(O)CCC3)c1 (centres undefined),nt,-5,nt,nt,nt,8
COc1ccccc1N=Nc1c(O)[nH]c2ccc(Br)cc12,14,7,137*,-1,-5,23
O=C(Nc1ccc2c(c1)OCO2)N1CCN(c2ccc(F)cc2)CC1,57*,9,6,-1,1,-2
COc1cccc(C(=O)NC(C)C(c2cccs2)N2CCOCC2)c1 (centres undefined),53*,-2,4,-1,4,5
COc1ccc(C(=O)N(C)C2CCN(C)CC2)cc1S(=O)(=O)Nc1cc(Cl)ccc1Cl,52*,nt,9,nt,nt,nt
CCCn1c(COc2ccc(C(=O)O)cc2)nc2ccccc21,4,-6,6,4,0,-13
CCCCCCn1c(C(C)NC(=O)c2ccco2)nc2ccccc21 (centres undefined),54*,-11,7,-1,18,7
CCOCc1c(C(=O)Nc2cc(OCC)c(N3CCOCC3)cc2OCC)oc2ccccc12,7,-1,2,i,14,2
CCOC(=O)c1c(-c2ccccc2)csc1NC(=S)N(CC)CC,-4,-4,-4,0,15,15
C[C@@H]1CN([C@@H](C)CO)C(=O)c2cc(NC(=O)CCC(F)(F)F)ccc2O[C@H]1CN(C)S(=O)(=O)c1ccc(Cl)cc1,nt,-7,4,0,10,9
COc1ccc(C(=O)Cn2cnc3ccccc3c2=O)cc1,55*,-3,-10,0,2,9
Cn1cccc1C(=O)N1CCN(S(=O)(=O)c2ccccc2F)CC1,nt,-1,nt,nt,nt,-5
CCn1cc(C(=O)NCCCN(CC(C)C)CC(C)C)c(=O)c2cc(S(=O)(=O)N(C)C3CCCCC3)ccc21,-27,-9,-1,0,1,12
COC1=C(N)C(=O)c2nc(-c3nc(C(=O)O)c(C)c(-c4ccc(OC)c(OC)c4O)c3N)ccc2C1=O,1,nt,-23,179*,nt,nt
CCCn1c(SCC(=O)NC(C)(C)C)nnc1-c1ccco1,53*,4,4,0,-11,2
SMILES,DUSP3 inh,PrPC TRFRET,MazF activator,Vc quorum ag,Y pestis TopoI,CCHF vOTU inh
CCCn1c(-c2cccs2)nc2c1c(=O)[nH]c(=O)n2Cc1ccccc1,6,4,83*,-2,13,0
CCC(=O)Nc1c(-c2ccc3ccccc3c2)nc2ccccn12,22,-16,1,0,-7,-33
CC(C)(C)OC(=O)N1CCC(c2c(C(=O)N3CCN(C(=O)c4ccco4)CC3)cnn2-c2cccc(Cl)c2)CC1,58*,0,3,0,36,10
CCc1cc2c(=O)c(-c3nc4ccccc4n3C)c(COCC(=O)O)oc2cc1O,-1,-2,7,0,4,-17
CCC1(C)OC(c2ccccc2)=C/C(=C/C=C2C(=O)NC(=O)NC2=O)O1 (centres undefined),-6,-7,67*,0,8,5
Cc1ccc2c(COC(=O)c3ccc(C)c(C)c3)cc(=O)oc2c1,22,-2,2,0,1,8
COC(=O)[C@H]1C[C@@]2(C3C=CC=C3)c3ccccc3N[C@H]2N1,nt,-8,nt,nt,nt,2
O=C1c2ccccc2C(=O)N1CCCn1c2ccc(Cl)cc2c2nc3ccccc3nc21,nt,11,4,-1,6,29
Cc1cc(NC(=O)C(C)Sc2nc(-c3ccccc3)cc(=O)[nH]2)no1 (centres undefined),14,-6,-15,-1,-8,5
O=C(CSc1nc2ccccc2nc1N1CCCCC1)N1CCN(C(c2ccccc2)c2ccc(Cl)cc2)CC1 (centres undefined),nt,11,nt,nt,nt,11
COC1(NC(=O)c2ccccc2)C(C)=CC(=O)C=C1C,-12,-6,1,-1,-6,10
C1=C(c2ccc(-c3ccccc3)cc2)Nc2ncnn2C1c1ccco1 (centres undefined),28,-5,344*,3,-5,-29
COc1ccc(NC(=O)CN2CCN(c3nc(-c4ccc(F)cc4)cs3)CC2)c(OC)c1,24,-6,-4,0,54*,3
O=S(=O)(/N=C/c1c(O)ccc2ccccc12)c1ccccc1,54*,-3,-4,0,-2,-17
O=C(N/N=C/c1c(O)ccc2ccccc12)c1ccc(Br)o1,57*,5,-479,0,-4,-2
CCN(C(=O)C1CCCN1S(=O)(=O)c1cccnc1)c1ccccc1 (centres undefined),nt,5,nt,nt,nt,9
CN(C)c1ccc(N/C=C/C(=O)c2ccc(F)cc2)cc1,-5,nt,105*,-1,-1,nt
Cc1ccccc1N=Nc1c(O)[nH]c2ccccc12,nt,1,482*,1,4,6
CCCCn1c(NC(C)=O)c(C#N)c2nc3ccccc3nc21,-9,-3,1,0,-8,-128
Cc1ccc(C2=NS(=O)(=O)N(C)C(C(=O)Nc3ccc4c(c3)OCO4)=C2)cc1,25,-5,9,0,-8,8
COCCCn1c(C(=O)N2CC(C)OC(C)C2)cc2c(=O)n3ccccc3nc21 (centres undefined),31,-2,-7,i,5,-359
S=c1[nH]nc(-c2cc(-c3ccccc3)n[nH]2)n1/N=C/c1cccc(Cl)c1,50*,2,-25,-1,10,-2

# Screening results deposited in PubChem by several laboratories.
